In PubChem BioAssay:
Unmarked numbers belong to inactive results. For some of these results: Results with a measured potency or affinity are listed apart. The source made the active and inactive calls. Unless noted, no rule for the calls is given here.

Tests used:
[1] = antimalarial activity against Dd2 strain (AID 2302;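 active = growth inhibition above 50% at the single 2 µM test dose, taken to imply half-maximal potency below 2 µM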;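 also: 0% = DMSO untreated growth and 100% = chloroquine plus artemisinin killed control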); settings: P. falciparum Dd2 in RBCs, LDH growth readout, 72 h; at 2 µM; active compounds read high
[2] = human hepatoma cell viability loss – ATP luminescence, cytotoxicity control for P. falciparum antimalarial project, primary screen (AID 2303;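 active = inhibition above 50%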;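 also: 0% = DMSO wells and 100% = digitonin-killed cells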); settings: HepG2 viability, 24-48 h, at 10 µM, active compounds read high
[3] = target: L-lactate dehydrogenase (Plasmodium falciparum (isolate CDC / Honduras)) (UniProt Q27743); assay: PfLDH activity inhibition – cell lysate, 3D7 strain, counter-screen for P. falciparum growth inhibition project (AID 2304);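 also: 0% = vehicle and 100% = reference inhibitor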; settings: P. falciparum 3D7 crude extract, LDH APAD/NBT absorbance; at 2 µM; active compounds read high
L-lactate dehydrogenase (Plasmodium falciparum (isolate CDC / Honduras)), sequence (Q27743 whole entry, looked up): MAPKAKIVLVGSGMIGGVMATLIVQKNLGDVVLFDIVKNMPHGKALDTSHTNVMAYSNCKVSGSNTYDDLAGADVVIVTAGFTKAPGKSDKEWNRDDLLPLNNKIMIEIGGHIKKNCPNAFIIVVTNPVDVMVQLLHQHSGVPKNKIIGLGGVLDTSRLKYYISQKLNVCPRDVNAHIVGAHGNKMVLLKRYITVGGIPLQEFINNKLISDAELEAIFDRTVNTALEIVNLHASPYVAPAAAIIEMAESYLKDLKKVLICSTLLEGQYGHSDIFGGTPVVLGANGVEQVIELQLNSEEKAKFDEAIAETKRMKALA

[4] = inhibition of 3D7 malaria parasite growth – strain 3D7 (AID 2306);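 also: 0% = DMSO wells and 100% = chloroquine plus artemisinin control wells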; settings: P. falciparum 3D7 erythrocytic growth, LDH absorbance, 72 h; at 2 µM; active compounds read high
[5] = target: Calcium-dependent protein kinase 1 (Plasmodium falciparum (isolate 3D7)) (UniProt P62344); assay: PfCDPK1 kinase inhibitors, biochemical, TCAMS library (AID 1159585; cut-off not given, nearly all actives have IC50 up to about 0.98 µM;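 also: inhibitors leave more ATP so luminescence rises with inhibition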); settings: recombinant PfCDPK1, Kinase-Glo ATP depletion luminescence
Calcium-dependent protein kinase 1 (Plasmodium falciparum (isolate 3D7)), sequence (P62344 whole entry, looked up): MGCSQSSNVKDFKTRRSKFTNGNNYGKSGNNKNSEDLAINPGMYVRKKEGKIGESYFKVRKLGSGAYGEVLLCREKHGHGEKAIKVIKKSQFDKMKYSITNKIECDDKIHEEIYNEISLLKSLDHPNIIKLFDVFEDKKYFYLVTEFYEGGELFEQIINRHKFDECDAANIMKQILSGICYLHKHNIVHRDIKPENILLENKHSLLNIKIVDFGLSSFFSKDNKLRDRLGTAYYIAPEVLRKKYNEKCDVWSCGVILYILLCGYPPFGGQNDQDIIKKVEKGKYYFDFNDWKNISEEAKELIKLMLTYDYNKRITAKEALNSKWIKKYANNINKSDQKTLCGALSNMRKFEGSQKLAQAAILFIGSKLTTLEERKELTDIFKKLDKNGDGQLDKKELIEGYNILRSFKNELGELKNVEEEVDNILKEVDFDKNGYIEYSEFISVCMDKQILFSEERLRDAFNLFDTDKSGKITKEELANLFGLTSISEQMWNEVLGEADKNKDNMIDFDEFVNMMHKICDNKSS

[6] = target: Plasmodium falciparum protein kinase 6 (PK6, PF3D7_1337100) (UniProt Q8IDW1); assay: PfPK6 kinase inhibitors, biochemical, TCAMS library (AID 1159586); settings: recombinant PfPK6, Kinase-Glo ATP depletion luminescence
Plasmodium falciparum protein kinase 6 (PK6, PF3D7_1337100), sequence (Q8IDW1 1-305): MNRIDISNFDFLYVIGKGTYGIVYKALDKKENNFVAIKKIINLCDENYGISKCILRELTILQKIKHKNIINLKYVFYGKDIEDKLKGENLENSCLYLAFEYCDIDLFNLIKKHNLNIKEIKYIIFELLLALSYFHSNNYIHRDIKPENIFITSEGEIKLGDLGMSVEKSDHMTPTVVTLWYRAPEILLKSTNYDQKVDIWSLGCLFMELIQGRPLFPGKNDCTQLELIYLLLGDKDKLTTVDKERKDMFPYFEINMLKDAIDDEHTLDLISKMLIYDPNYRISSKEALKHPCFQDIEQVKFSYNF

[7] = target: Protein kinase 7 (PK7), Plasmodium falciparum 3D7 (PF3D7_0213400) (UniProt Q7YTF7); assay: inhibition of Plasmodium PK7 catalytic activity – biochemical, TCAMS antimalarial set, Kinase-Glo luminescence (AID 1159587); settings: recombinant PfPK7, Kinase-Glo ATP depletion luminescence
Protein kinase 7 (PK7), Plasmodium falciparum 3D7 (PF3D7_0213400), sequence (Q7YTF7 1-343): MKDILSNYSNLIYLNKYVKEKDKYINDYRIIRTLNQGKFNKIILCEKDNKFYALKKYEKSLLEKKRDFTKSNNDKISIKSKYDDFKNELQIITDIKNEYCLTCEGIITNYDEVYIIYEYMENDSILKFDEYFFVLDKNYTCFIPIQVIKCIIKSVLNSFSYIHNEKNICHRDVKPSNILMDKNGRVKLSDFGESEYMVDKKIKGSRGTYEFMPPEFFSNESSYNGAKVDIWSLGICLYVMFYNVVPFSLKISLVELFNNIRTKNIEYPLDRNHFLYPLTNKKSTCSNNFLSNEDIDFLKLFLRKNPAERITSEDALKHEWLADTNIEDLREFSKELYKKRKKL

[8] = target: Calcium-dependent protein kinase 4 (Plasmodium falciparum (isolate 3D7)) (UniProt Q8IBS5); assay: PfCDPK4 kinase inhibitors, biochemical, TCAMS library (AID 1159588; cut-off not given, nearly all actives have IC50 up to about 0.91 µM); settings: recombinant PfCDPK4, Kinase-Glo ATP depletion luminescence
Calcium-dependent protein kinase 4 (Plasmodium falciparum (isolate 3D7)), sequence (Q8IBS5 whole entry, looked up): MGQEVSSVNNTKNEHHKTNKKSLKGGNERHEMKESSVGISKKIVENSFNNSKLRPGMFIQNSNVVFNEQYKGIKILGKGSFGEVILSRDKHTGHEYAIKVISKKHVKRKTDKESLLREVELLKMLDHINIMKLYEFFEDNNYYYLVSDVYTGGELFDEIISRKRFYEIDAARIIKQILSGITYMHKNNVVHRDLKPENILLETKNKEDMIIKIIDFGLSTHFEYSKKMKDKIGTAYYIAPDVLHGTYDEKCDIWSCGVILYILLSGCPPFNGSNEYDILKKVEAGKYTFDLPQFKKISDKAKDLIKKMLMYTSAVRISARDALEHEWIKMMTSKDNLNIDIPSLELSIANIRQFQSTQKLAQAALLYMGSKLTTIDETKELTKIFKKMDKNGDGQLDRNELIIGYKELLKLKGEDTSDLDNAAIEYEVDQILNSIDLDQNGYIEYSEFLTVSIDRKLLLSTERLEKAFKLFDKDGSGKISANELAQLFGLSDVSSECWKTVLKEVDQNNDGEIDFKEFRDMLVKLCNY

Structure (SMILES)	growth inhibition [1]	inhibition [2]	inhibition [3]	growth inhibition [4]	outcome [5]	outcome [6]	outcome [7]	outcome [8]
CCN(CC)CCOc1ccc(C(O)(C#CC(O)(c2ccc(Br)cc2)c2ccc(OCCN(CC)CC)cc2)c2ccc(Br)cc2)cc1 (stereo not drawn)	99% (active)	99% (active)	7%	99% (active)	inactive	inactive	inactive	inactive
NS(=O)(=O)c1ccc(CNC(=O)c2cnc3c(O)cccc3c2Nc2cccc(NC(=O)c3ccc(Cl)c(Cl)c3)c2)cc1	35%	56% (active)	-1%	97% (active)	inactive	inactive	inactive	inactive
O=C(NC1CC1)c1cnc(N2CCC(Cc3ccccc3)CC2)c(Cl)c1	96% (active)	10%	-2%	96% (active)	inactive	inactive	inactive	inactive
CC(C)c1cc2c(ccc3nc(N)nc(N)c32)o1	37%	66% (active)	3%	99% (active)	inactive	inactive	inactive	inactive
COc1ccc(-c2ccc(NC(=O)c3cccc(Cl)c3)cc2)cc1CN1CCC(O)CC1	12%	15%	-5%	102% (active)	inactive	inactive	inactive	inactive
COc1ccc(-c2cnc3[nH]cc(-c4ccc(C(=O)O)c(C)c4)c3c2)cn1	99% (active)	23%	-5%	99% (active)	inactive	inactive	inactive	inactive
c1ccc(CN2CCC(NCc3ccc(-c4ccc(CNCc5cccnc5)cn4)cc3)CC2)cc1	13%	-1%	-5%	97% (active)	inactive	inactive	inactive	inactive
Oc1cccc(CCNCCCCCCNCCc2ccc(Cl)cc2)c1	-3%	23%	-1%	96% (active)	inactive	inactive	inactive	inactive
O=C(Nc1ccc(OC2CCN(Cc3ccsc3)C2)c(Cl)c1)c1ccc2ncccc2c1 (stereo not drawn)	10%	84% (active)	-1%	88% (active)	inactive	inactive	inactive	inactive
CSc1ccc2nccc(Nc3ccc(Oc4ccccc4)cc3)c2c1	68% (active)	30%	-7%	94% (active)	inactive	inactive	inactive	inactive
CC(C)COc1ccc(Cl)cc1Cc1ccc(-c2nc3c(F)cccc3[nH]2)o1	47%	15%	-1%	98% (active)	inactive	inactive	inactive	inactive
Fc1ccc2nc(Nc3nc(-c4ccccn4)cs3)sc2c1	100% (active)	42%	3%	102% (active)	inactive	inactive	inactive	inactive
Nc1cc(-c2cc3c(OCc4ccccc4)cccc3[nH]2)ccn1	15%	23%	4%	85% (active)	inactive	inactive	inactive	inactive
CC(C)(C)c1ccc(CN2CCC(CNC(=O)c3cc(-c4ccccc4C(F)(F)F)cs3)C2)cc1 (stereo not drawn)	11%	61% (active)	-3%	92% (active)	inactive	inactive	inactive	inactive
CCc1c[nH]c2c(N3CCCCS3(=O)=O)cc(C(=O)N[C@@H](Cc3ccccc3)[C@H](O)CNCc3cccc(OC)c3)cc12	91% (active)	0%	-3%	86% (active)	inactive	inactive	inactive	inactive
COc1ccc(-c2cccc(CNCc3ccc(F)cc3)c2)cc1S(=O)(=O)NCCN1CCCC1	16%	20%	4%	101% (active)	inactive	inactive	inactive	inactive
N#Cc1ccnc(-c2ccc(CNC3CCN(CC4Cn5c(=O)ccc6ccc(F)c4c65)CC3)cc2)c1 (stereo not drawn)	41%	24%	2%	88% (active)	inactive	inactive	inactive	inactive
Cc1cc(-c2ccc(Cl)cc2)c2c(N)c(C(=O)Nc3ccc(F)cc3)sc2n1	87% (active)	12%	0%	97% (active)	inactive	inactive	inactive	inactive
Cc1noc(C)c1-c1ccc2c(Nc3ccc(C(F)(F)F)cc3)c(C(N)=O)cnc2c1	95% (active)	1%	6%	100% (active)	inactive	inactive	inactive	inactive
O=C(Nc1ccc(Cn2ncc(N3CCCNCC3)c(Cl)c2=O)cc1)Nc1ccc(SC(F)(F)F)cc1	68% (active)	9%	4%	93% (active)	inactive	inactive	inactive	inactive
COc1cc(Cc2cnc(N)nc2N)cc(OC)c1OCCNC(=O)[C@@H](N)CCC(=O)O	-4%	-1%	-6%	96% (active)	inactive	inactive	inactive	inactive

Structure (SMILES)	growth inhibition [1]	inhibition [2]	inhibition [3]	growth inhibition [4]	outcome [5]	outcome [6]	outcome [7]	outcome [8]
COc1ccc2nc(C)cc(NN=Cc3cccc(Cl)c3)c2c1	100% (active)	13%	7%	101% (active)	inactive	inactive	inactive	inactive
O=C(Nc1cccc(-c2csc(-c3nc4ccccc4[nH]3)c2)c1)c1ccncc1	61% (active)	64% (active)	-1%	101% (active)	inactive	inactive	inactive	inactive
COc1ccc(Cn2c(Nc3cccc(C(F)(F)F)c3)nc3cc(C(=O)NC4CC4)cnc32)cc1Cl	96% (active)	-2%	-3%	94% (active)	inactive	inactive	inactive	inactive
FC(F)(F)c1ccc2nc(-c3cccc(-c4ccc(CNCCN5CCNCC5)cc4)c3)[nH]c2c1	0%	17%	4%	96% (active)	inactive	inactive	inactive	inactive
COC(=O)c1cc(OC2CCOC2=O)cc2c1OC(C)(C)O2 (stereo not drawn)	-1%	6%	2%	97% (active)	inactive	inactive	inactive	inactive
CN(C)c1ccc(-c2cscc2C(=O)NC2CCCN(Cc3cccnc3)C2)cc1 (stereo not drawn)	70% (active)	5%	0%	89% (active)	inactive	inactive	inactive	inactive
COc1ccc(C)c(Nc2ccnc(Nc3ccc(-c4cnc[nH]4)cc3)n2)c1	6%	40%	-1%	97% (active)	inactive	inactive	inactive	inactive
CN1C(=CC(=O)NC(=O)c2ccccc2)C(C)(C)c2ccccc21	89% (active)	-5%	4%	93% (active)	inactive	inactive	inactive	inactive
O=S(=O)(c1ccc(NC(=S)NN=Cc2ccccn2)cc1)N1CCCCC1	56% (active)	43%	-5%	98% (active)	inactive	inactive	inactive	inactive
CC1CN(Cc2ccc(-c3ccc(-c4nc5ccc(F)cc5[nH]4)s3)cc2)CC(C)O1 (stereo not drawn)	89% (active)	35%	-10%	88% (active)	inactive	inactive	inactive	inactive
CC(C)CCN(Cc1cncn1Cc1ccccc1F)C(=O)c1cncc(-c2ccccc2)c1	3%	1%	-5%	96% (active)	inactive	inactive	inactive	inactive
N#Cc1cccc(NC(=O)c2cccc(S(=O)(=O)NC3CCN(CC4CCCCC4)C3)c2)c1 (stereo not drawn)	27%	29%	1%	101% (active)	inactive	inactive	inactive	inactive
Cc1ccc(C2CCN(CCCCNC(=O)c3ccc(-c4ccc(C#N)cc4)cc3)CC2)c(O)c1	90% (active)	45%	-3%	100% (active)	inactive	inactive	inactive	inactive
O=C(Cc1cccc(Cl)c1)Nc1cccc(-c2c[nH]c3nc(Nc4ccccc4)ncc23)c1	70% (active)	5%	-2%	99% (active)	inactive	inactive	inactive	inactive
O=C1CCCN1CCCNCc1ccc(-c2ccc(-c3nc4ccc(C(F)(F)F)cc4[nH]3)cc2)cc1	98% (active)	10%	-5%	101% (active)	inactive	inactive	inactive	inactive
O=C(NCCCCCN1CCCN(C(=O)Nc2ccc(Cl)c(C(F)(F)F)c2)CC1)[C@@H]1C[C@H]1c1ccc(Cl)c(Cl)c1	1%	41%	3%	100% (active)	inactive	inactive	inactive	inactive
O=C(/C=C/c1ccc(F)cc1)NC1CCC(CCN2CCCN(c3ccc(C(F)(F)F)cn3)CC2)CC1 (stereo not drawn)	13%	29%	-1%	97% (active)	inactive	inactive	inactive	inactive
O=C(NCCCCCN1CCC(c2c[nH]c3ccccc23)CC1)Nc1ccc(Cl)c(Cl)c1	-4%	42%	6%	92% (active)	inactive	inactive	inactive	inactive
CN1CCC(C(=O)Nc2ccc(-c3ccc(-c4nc5ccc(C(F)(F)F)cc5[nH]4)s3)cc2)CC1	95% (active)	53% (active)	4%	101% (active)	inactive	inactive	inactive	inactive
COc1cc2nc(N(C)Cc3cccc(I)c3)nc(N)c2cc1OC	88% (active)	7%	1%	101% (active)	inactive	inactive	inactive	inactive
